Measured values taken from PubChem BioAssay.
Calls of active or inactive are those of the source.

Experiments:
[1] = test system: Plasmodium falciparum Sir2 (PF13_0152, Sir2A); test: pfSir2 binders on small-molecule microarrays, primary screen, biochemical, small-molecule microarray, 635 nm fluorescence (AID 1098); conditions: small-molecule microarray binding, fluorescence 635 nm; higher = more signal;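 further: score merges spot fluorescence intensity with its signal-to-noise ratio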
[2] = small-molecule microarray binders of probe aDKK1, primary screen, biochemical, biotinylated probe, 635/667 nm fluorescence (AID 1099); conditions: higher = more signal;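 further: score merges 667nm spot fluorescence with signal to noise across triplicate slides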
[3] = small-molecule microarray binders of probe aCHRDL2, primary screen, biochemical, biotinylated probe, 635/667 nm fluorescence (AID 1100); conditions: higher = more signal
[4] = splicing luciferase reporter signal modulators, primary screen, spliceosome inhibition project, cell-based, HEK293, splice +/- reporter (AID 1101); conditions: luminescence, 24 h, higher = more signal, called active from +8 up or from −8 down;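 further: HEK293 cells carrying a splicing-competent luciferase reporter gene; test concentration not given here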
[5] = molecular target: Fibroblast growth factor 10 (Homo sapiens) (UniProt O15520); test: FGF10 binders on small-molecule microarrays, primary screen, biochemical, small-molecule microarray, 635 nm fluorescence (AID 1102); conditions: FGF10 binding, fluorescence 635 nm, higher = more signal
[6] = test system: glycogen synthase kinase-3 (GSK3A per assay name; protocol says GSK3B); test: GSK3 binders on small-molecule microarrays, primary screen, biochemical, small-molecule microarray, 635 nm fluorescence, GSK3A (AID 1103); conditions: small-molecule microarray binding, fluorescence 635 nm; higher = more signal; further: the record names both GSK3A and GSK3B
[7] = molecular target: Epidermal growth factor receptor (Homo sapiens) (UniProt P00533); test: EGFR binders on small-molecule microarrays, primary screen, biochemical, small-molecule microarray, 635 nm fluorescence (AID 1104); conditions: EGFR binding, higher = more signal;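 further: score merges 667 nm emission intensity with spot signal to noise over triplicate slides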
[8] = molecular target: Follistatin-related protein 3 (Homo sapiens) (UniProt O95633); test: FSTL3 binders on small-molecule microarrays, primary screen, biochemical, small-molecule microarray, 635 nm fluorescence (AID 1105); conditions: FSTL3 binding, higher = more signal;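 further: score merges emission near 667 nm and signal to noise per printed spot across three slides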
[9] = molecular target: Dickkopf-related protein 1 (Homo sapiens) (UniProt O94907); test: DKK1 binders on small-molecule microarrays, primary screen, biochemical, small-molecule microarray, 635 nm fluorescence scan (AID 1106); conditions: DKK1 binding, higher = more signal;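 further: score merges emission near 667 nm with signal to noise over three replicate slides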
[10] = test system: Inhibin beta A chain (activin A); test: INHBA (activin A) binders on microarrays, primary screen, biochemical, small-molecule microarray, 635 nm fluorescence scan (AID 1107); conditions: small-molecule microarray binding, higher = more signal;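 further: mouse activin A protein probed at 4.33 µg/mL on printed slides; score merges bound-protein fluorescence near 667 nm with spot signal-to-noise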
[11] = test system: Human papillomavirus type 1a protein E7 (residues 44-93); test: HPV1a E7 fragment binders on microarrays, primary screen, biochemical, small-molecule microarray, residues 44-93, 635 nm fluorescence (AID 1108); conditions: small-molecule microarray binding, fluorescence 635 nm; higher = more signal;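 further: E7 fragment applied at 1 µg/mL in TBST for 1 h at 4 C; score combines spot fluorescence with its signal to noise ratio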
[12] = modulators of HCV replicon luciferase signal, primary screen, HCV replication inhibitor project, Huh7 cells, luciferase reporter (AID 1109); conditions: 48 h, higher = more signal;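 further: huh7 hepatoma cells harbouring a luciferase neomycin HCV replicon reporter; luciferase luminescence as measure of HCV replicon replication; test concentration not given here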
[13] = molecular target: Left-right determination factor 2 (Homo sapiens) (UniProt O00292); test: LEFTY2 binders on small-molecule microarrays, primary screen, biochemical, small-molecule microarray, 635 nm fluorescence scan (AID 1110); conditions: LEFTY2 binding, higher = more signal
[14] = molecular target: Calmodulin-1 (Homo sapiens) (UniProt P0DP23); test: CALM1 binders on microarrays, EGTA buffer, profiling panel, biochemical, small-molecule microarray, Cy5-labelled CALM1 (AID 1111); conditions: Cy5-CALM1 binding fluorescence, higher = more signal;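 further: labelled calmodulin applied in Tris saline Tween buffer holding calcium plus EGTA and DTT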
[15] = molecular target: Calmodulin-1 (Homo sapiens) (UniProt P0DP23); test: calcium-bound CALM1 binders on microarrays, profiling panel, artefact control for SMM control-protein annotation, biochemical, small-molecule microarray, Cy5-labelled CALM1, plus calcium (AID 1112); conditions: Cy5-CALM1 binding fluorescence, higher = more signal;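 further: score merges spot fluorescence with signal to noise from triplicate slides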
[16] = small-molecule microarray binders of probe aWnt5a, primary screen, biochemical, biotinylated probe, 635/667 nm fluorescence (AID 1113); conditions: higher = more signal;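 further: score merges 667 nm fluorescence intensity with signal-to-noise per printed feature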
[17] = small-molecule microarray binders of probe aShh, primary screen, biochemical, biotinylated probe, 635/667 nm fluorescence (AID 1114); conditions: higher = more signal;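 further: probe is biotin-labelled aShh protein from a stem cell growth factor screen; measures binding of labelled protein to compounds printed on the slide; score merges feature fluorescence at 667 nm with signal-to-noise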
[18] = small-molecule microarray binders of probe aNog, primary screen, biochemical, biotinylated probe, 635/667 nm fluorescence (AID 1115); conditions: higher = more signal;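 further: probe is biotinylated aNog protein used at 0.15 µg/mL for 1 h at 4 C; z-score combines 667 nm fluorescence of each spot with its signal to noise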
[19] = molecular target: Torsin-1A-interacting protein 1 (Homo sapiens) (UniProt Q5JTV8); test: LAP1 binders from COS7 cell lysate, primary screen, small-molecule microarray, 635/667 nm fluorescence (AID 1116); conditions: COS7-hLAP1 lysate binding, 635 nm fluorescence, higher = more signal
[20] = molecular target: Alpha-bungarotoxin (Bungarus multicinctus) (UniProt P60615); test: alpha-bungarotoxin binders on microarray, profiling panel, artefact control for SMM control protein annotation, biochemical, small-molecule microarray, Alexa647 label, 635/667 nm fluorescence (AID 1117); conditions: alpha-BTX-A647 binding fluorescence, higher = more signal
Sequence of Alpha-bungarotoxin (Bungarus multicinctus) (P60615 whole entry, looked up): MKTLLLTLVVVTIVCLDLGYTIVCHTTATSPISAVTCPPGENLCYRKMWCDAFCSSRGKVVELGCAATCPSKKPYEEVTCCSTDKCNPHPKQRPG

Sequence of Dickkopf-related protein 1 (Homo sapiens) (O94907 whole entry, looked up): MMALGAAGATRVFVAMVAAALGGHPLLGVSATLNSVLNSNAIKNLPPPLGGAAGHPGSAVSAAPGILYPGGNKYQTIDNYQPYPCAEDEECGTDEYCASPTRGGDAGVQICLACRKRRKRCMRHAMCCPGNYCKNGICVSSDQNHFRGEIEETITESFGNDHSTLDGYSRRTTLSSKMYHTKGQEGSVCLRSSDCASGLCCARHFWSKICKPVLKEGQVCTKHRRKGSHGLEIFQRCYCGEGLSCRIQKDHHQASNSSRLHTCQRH
Sequence of Left-right determination factor 2 (Homo sapiens) (O00292 whole entry, looked up): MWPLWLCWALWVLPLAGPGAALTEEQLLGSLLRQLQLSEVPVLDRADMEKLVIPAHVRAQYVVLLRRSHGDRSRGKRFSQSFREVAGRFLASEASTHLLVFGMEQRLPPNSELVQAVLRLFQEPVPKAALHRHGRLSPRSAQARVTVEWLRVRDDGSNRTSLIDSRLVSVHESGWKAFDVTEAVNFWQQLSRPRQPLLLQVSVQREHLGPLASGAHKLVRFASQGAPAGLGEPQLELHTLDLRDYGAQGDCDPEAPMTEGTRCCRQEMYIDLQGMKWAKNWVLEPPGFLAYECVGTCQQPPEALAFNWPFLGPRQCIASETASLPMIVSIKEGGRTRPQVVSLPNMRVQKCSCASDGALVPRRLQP
Sequence of Follistatin-related protein 3 (Homo sapiens) (O95633 whole entry, looked up): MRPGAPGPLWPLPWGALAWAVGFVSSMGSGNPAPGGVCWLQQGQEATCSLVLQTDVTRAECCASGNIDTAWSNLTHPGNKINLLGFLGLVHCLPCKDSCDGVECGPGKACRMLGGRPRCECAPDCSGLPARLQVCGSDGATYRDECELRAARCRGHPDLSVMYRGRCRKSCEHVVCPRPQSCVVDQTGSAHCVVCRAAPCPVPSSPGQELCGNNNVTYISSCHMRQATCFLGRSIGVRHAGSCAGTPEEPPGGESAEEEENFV
Sequence of Fibroblast growth factor 10 (Homo sapiens) (O15520 whole entry, looked up): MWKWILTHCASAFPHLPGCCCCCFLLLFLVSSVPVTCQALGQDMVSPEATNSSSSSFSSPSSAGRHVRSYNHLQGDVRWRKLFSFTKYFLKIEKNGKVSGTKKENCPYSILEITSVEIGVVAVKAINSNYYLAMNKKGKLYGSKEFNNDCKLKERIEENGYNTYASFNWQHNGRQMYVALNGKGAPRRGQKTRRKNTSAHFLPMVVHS
Sequence of Epidermal growth factor receptor (Homo sapiens) (P00533 whole entry, looked up): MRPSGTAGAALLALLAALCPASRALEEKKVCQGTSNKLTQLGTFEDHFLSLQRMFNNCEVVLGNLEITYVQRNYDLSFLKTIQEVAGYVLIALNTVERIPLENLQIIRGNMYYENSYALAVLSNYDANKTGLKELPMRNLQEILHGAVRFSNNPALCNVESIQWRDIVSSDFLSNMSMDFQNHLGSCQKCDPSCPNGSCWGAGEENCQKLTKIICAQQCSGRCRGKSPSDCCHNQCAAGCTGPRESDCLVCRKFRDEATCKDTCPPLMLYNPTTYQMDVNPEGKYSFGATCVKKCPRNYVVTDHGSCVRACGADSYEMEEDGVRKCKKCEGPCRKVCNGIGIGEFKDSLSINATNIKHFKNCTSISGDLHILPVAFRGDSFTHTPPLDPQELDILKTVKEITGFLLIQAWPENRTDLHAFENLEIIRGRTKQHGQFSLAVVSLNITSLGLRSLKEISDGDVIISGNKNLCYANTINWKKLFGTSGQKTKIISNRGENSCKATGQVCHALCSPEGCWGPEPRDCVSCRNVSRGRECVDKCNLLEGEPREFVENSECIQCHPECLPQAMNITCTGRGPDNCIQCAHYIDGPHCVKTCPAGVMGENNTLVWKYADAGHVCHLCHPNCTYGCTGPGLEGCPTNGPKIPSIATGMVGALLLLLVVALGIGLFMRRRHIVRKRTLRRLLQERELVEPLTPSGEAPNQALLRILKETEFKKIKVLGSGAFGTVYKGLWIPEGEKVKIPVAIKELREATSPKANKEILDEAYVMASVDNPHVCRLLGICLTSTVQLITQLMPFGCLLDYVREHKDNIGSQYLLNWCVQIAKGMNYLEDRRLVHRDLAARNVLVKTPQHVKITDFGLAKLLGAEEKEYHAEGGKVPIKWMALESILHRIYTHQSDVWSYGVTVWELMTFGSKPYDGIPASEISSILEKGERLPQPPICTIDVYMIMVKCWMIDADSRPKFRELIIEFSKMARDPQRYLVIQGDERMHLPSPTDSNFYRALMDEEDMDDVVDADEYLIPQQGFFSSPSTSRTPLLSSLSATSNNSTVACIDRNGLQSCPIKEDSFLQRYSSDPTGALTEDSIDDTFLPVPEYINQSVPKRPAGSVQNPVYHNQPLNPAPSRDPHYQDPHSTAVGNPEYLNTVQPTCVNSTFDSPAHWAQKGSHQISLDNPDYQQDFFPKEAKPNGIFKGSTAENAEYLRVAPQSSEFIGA
Sequence of Torsin-1A-interacting protein 1 (Homo sapiens) (Q5JTV8 whole entry, looked up): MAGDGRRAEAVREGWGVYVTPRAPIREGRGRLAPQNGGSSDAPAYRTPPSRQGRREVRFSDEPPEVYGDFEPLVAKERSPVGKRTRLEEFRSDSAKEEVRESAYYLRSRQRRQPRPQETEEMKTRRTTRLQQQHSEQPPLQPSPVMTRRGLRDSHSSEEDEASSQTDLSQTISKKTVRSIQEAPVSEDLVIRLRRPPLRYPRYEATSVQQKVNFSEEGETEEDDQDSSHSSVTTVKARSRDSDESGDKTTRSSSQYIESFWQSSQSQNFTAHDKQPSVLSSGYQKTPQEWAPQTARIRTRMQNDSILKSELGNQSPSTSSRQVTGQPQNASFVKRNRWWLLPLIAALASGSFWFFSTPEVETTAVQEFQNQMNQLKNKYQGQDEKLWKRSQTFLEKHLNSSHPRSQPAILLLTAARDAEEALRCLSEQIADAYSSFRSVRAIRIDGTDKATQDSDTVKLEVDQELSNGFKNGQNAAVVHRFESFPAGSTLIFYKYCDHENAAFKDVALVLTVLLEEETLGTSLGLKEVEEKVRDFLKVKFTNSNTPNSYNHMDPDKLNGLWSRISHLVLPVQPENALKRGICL

| SMILES | composite z-score [1] | composite z-score [2] | composite z-score [3] | z-score [4] | composite z-score [5] | composite z-score [6] | composite z-score [7] | composite z-score [8] | composite z-score [9] | composite z-score [10] | composite z-score [11] | z-score [12] | composite z-score [13] | composite z-score [14] | composite z-score [15] | composite z-score [16] | composite z-score [17] | composite z-score [18] | composite z-score [19] | composite z-score [20] |
| --- | --- | --- | --- | --- | --- | --- | --- | --- | --- | --- | --- | --- | --- | --- | --- | --- | --- | --- | --- | --- |
| O=C1O[C@H](c2ccccc2)[C@H](c2ccccc2)N2[C@H]1[C@@H](C(=O)NC[C@H](O)c1ccccc1)[C@]1(C(=O)Nc3ccc(C#CC4(O)CCCCCC4)cc31)[C@H]2c1ccc(O)cc1 | 0.59 | 0.601 | 0.471 | 1.13 (inactive) | 1.05 | 1.15 | 0.251 | 0.715 | 0.324 | -0.0905 | 1.35 | 0.34 | 0.462 | 0.612 | 0.107 | -0.0542 | -0.0769 | 0.528 | 1.08 | 1.34 |
| C=C(/C(=C/C[C@H](OC(=O)c1ccncc1)c1cccc(OCCO)c1)c1cc(C(=O)OC)ccc1OC)C(C)C | 0.903 | 0.235 | 0.569 | -1.63 (inactive) | 0.493 | -0.129 | -0.763 | -0.127 | -0.227 | 0.639 | 0.0251 | -1.86 | -0.107 | -0.193 | -0.808 | -0.169 | -0.0035 | 0.0866 | -0.142 | 0.288 |
| COCCOC(=O)N1C(=O)[C@@]2(c3cc(C#CCNC(N)=O)ccc31)[C@H](C(=O)NC[C@H](O)c1ccccc1)[C@H]1C(=O)O[C@H](c3ccccc3)[C@H](c3ccccc3)N1[C@@H]2c1ccc(O)cc1 | 1.54 | 0.347 | 0.925 | 0.012 (inactive) | 0.477 | 0.0604 | -0.0057 | 0.683 | -0.347 | 0.7 | 0.515 | -0.249 | 0.0741 | 1.01 | 0.571 | -0.0203 | -0.152 | -0.122 | 0.138 | 1.04 |
| [N-]=[N+]=NCc1ccccc1C[C@]1(C(=O)NCc2ccccc2)N=C(c2ccc(OCCCO)cc2)O[C@H]1c1ccccc1 | 1.01 | 1.51 | 1.28 | 0.359 (inactive) | 0.19 | -0.516 | -0.864 | -0.565 | -1.03 | 0.928 | 0.508 | -1.95 | -0.941 | 1.82 | 1.36 | 0.108 | 0.23 | 0.682 | 1.31 | 1.22 |
| Cc1ccc(S[C@]2(C(=O)NCC(C)C)CC(=O)N(C(C)C)[C@@H]2c2ccc(CO)cc2)cc1 | 0.0739 | 0.457 | 0.696 | -0.982 (inactive) | -0.475 | -0.771 | -0.33 | -0.196 | -0.574 | 0.727 | -0.962 | -0.725 | -0.594 | -0.886 | 0.134 | -0.124 | -0.137 | -0.163 | 0.623 | -1.11 |
| CC(C)(C)OC(=O)CC[C@@]1(C(=O)N2CCOCC2)N=C(c2ccc(OCCCO)cc2)O[C@@H]1c1ccccc1 | 1.12 | 1.33 | 1.36 | -1.17 (inactive) | 0.728 | 0.943 | -0.384 | -0.462 | -0.607 | 0.743 | 0.358 | -0.0126 | -0.26 | 2.08 | 1.31 | -0.0403 | 0.798 | 1.4 | 3.32 | 2.06 |
